Data published in PubChem BioAssay AID504834 (National Center for Advancing Translational Sciences (NCATS), 2011).
Out of some 320,000 compounds screened, about 22,000 (6.9%) were called active. Another 27% or so got no clear call; they are omitted. The full list was thinned out, with actives kept by preference. Unmarked numbers belong to inactive results. The call rests on the fitted dose curve; in most records, active means well fitted inhibition curve with a large enough effect; inconclusive means small, poorly fitted or top-dose-only effect, or another doubt; inactive means no such curve, though single readings can be large or run the other way.

test: Primary qHTS for delayed death inhibitors of the malarial parasite plastid, 96 hour incubation; details: P. falciparum luciferase reporter growth; series mostly up to 28.7 µM; activity change, negative = inhibition: at the top concentration
How it was run: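 Readout is luminescence from an integrated firefly luciferase in P. falciparum. Red cells, 2% hematocrit and 0.05% parasitemia final, were cultured with compound through two parasite generations (96 hours) at 37 C, 5% CO2.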
On the % scale 0 is the no-effect control and ±100 the full control effect; potency means the concentration at half of the fitted maximal effect.

Row | SMILES | activity change, negative = inhibition [%] | Potency
1 | CCOc1ccc2nc(NCCNS(=O)(=O)c3ccccc3)c(C#N)cc2c1 | – | 13.1 µM (active)
2 | CC1CSc2nnc(CCc3ccccc3)n21 (stereo not given) | -5.11 | –
3 | COC(=O)c1ccc(C(NC(=O)OCc2ccccc2)/C(C)=C/[C@@H](C)C(=O)NCc2ccc(OC)c(OC)c2)cc1 (stereo not given in full) | – | 11.7 µM (active)
4 | C=CCNC(=O)c1ccccc1SCc1c(C)noc1C | 27.8 | –
5 | COc1cc(C(=O)N/C(=C\c2cn(C)c3ccccc23)C(=O)N2CCOCC2)cc(OC)c1OC | 30.2 | –
6 | CC(C(=O)NCCc1ccc(S(N)(=O)=O)cc1)N1C(=O)CC(C)(C)Sc2ccccc21 (stereo not given) | 8.48 | –
7 | CC(C)C(=O)N1CC(=O)Nc2ccc(F)cc2C1c1ccc(F)cc1 (stereo not given) | 17.2 | –
8 | Cc1ccc(S(=O)(=O)N2CCCCC2)cc1C(=O)N(C)CC(=O)Nc1cccc(F)c1 | -27.7 | –
9 | Brc1ccccc1C1N=C(c2ccccc2)NO1 (stereo not given) | 189 | –
10 | C/C(=N/Nc1ccc(Cl)cc1)c1cnnc(-c2ccccc2)n1 | – | 0.522 µM (active)
11 | O=c1cc(-c2ccccc2)nc(N2CCCCC2)[nH]1 | -15.8 | –
12 | CSc1cccc(NC(=O)CN2C(=O)COc3ccc(S(=O)(=O)N4CCOCC4)cc32)c1 | 8.78 | –
13 | O=C(CSc1nc2[nH]c(=O)[nH]c(=O)c2s1)Nc1cccc(F)c1 | 1.82 | –
14 | COc1ccc2cc(C(=O)C3CCCN(C(=O)c4sc(C)nc4C)C3)ccc2c1 (stereo not given) | – | 13.1 µM (active)
15 | COc1ccc(C)cc1Nc1nc(-c2c(C)[nH]c3ccccc23)cs1 | 0 | –
16 | O=C(CCc1nc(-c2ccccc2)no1)Nc1cccc(C(=O)NC2CC2)c1 | -21.5 | –
17 | Cc1cccc(C(=O)OCC(=O)Nc2ccc(F)cc2)c1 | 24.1 | –
18 | O=C(CNC(=O)OCc1ccccc1)NC1CCCCNC1=O (stereo not given) | 54.3 | –
19 | CC(OC(=O)C1CC(=O)N(Cc2ccccc2)C1)C(=O)Nc1ccccc1[N+](=O)[O-] (stereo not given) | 49.9 | –
20 | Cc1ccc2c(c1)N(CC(=O)N1CCC(C)CC1)C(=O)c1cccnc1O2 | 3.29 | –
21 | COc1cccc(COC(=O)C2CCN(S(=O)(=O)c3cccs3)CC2)c1OC | 8.27 | –
22 | O=C(CN1C(=O)NC2(CCCCCC2)C1=O)NCc1cccs1 | 24.4 | –

Row | SMILES | activity change, negative = inhibition [%] | Potency
23 | COc1cccc(CNC(=O)C2CCN(S(=O)(=O)c3cccc4cccnc34)CC2)c1 | 13.2 | –
24 | COc1cc2c(cc1OC)C(c1ccccc1Br)NC(=O)C2 (stereo not given) | 0 | –
25 | COc1cccc(C(=O)OCC(=O)c2[nH]c(C)c(C(C)=O)c2C)c1 | 13.9 | –
26 | COc1ccc(Nc2ccc([N+](=O)[O-])cn2)cn1 | 5.89 | –
27 | O=C(c1cccc(Cl)c1)N1CCN(Cc2ccccc2)CC1 | 23.5 | –
28 | CCCCNC(=S)N/N=C1\CCCCc2ccccc21 | – | 9.28 µM (active)
29 | O=S(=O)(NCc1cccnc1)c1ccc(Cl)nc1 | 69.2 | –
30 | Cc1ccccc1C1=NC(C(F)(F)F)(C(F)(F)F)c2c(n(-c3ccc(F)cc3)c(=O)[nH]c2=O)N1 | – | 11.7 µM (active)
31 | NCC(=O)c1cccc2ccc[n+]([O-])c12 | 36.4 | –
32 | CCOC(=O)N1CCC(NC(=O)C(NS(=O)(=O)c2ccc3c(c2)CCN3C(=O)CC)C(C)C)CC1 (stereo not given) | – | 16.5 µM (active)
33 | Cc1ccc(NC(=O)CN2CCc3ccccc3C2)cc1C | -4.43 | –
34 | CCOc1ccc(C(=O)NC2CCN(S(=O)(=O)CC)CC2)cc1 | – | 2.33 µM (active)
35 | CNc1ccc([N+](=O)[O-])cc1C(=O)O | -4.06 | –
36 | COc1ccc(OC)c(N=Cc2c(O)[nH]c3ccccc23)c1 | -10.7 | –
37 | COc1ccc(-n2ncc3c2CC(C)(C)CC3NC(=O)CCc2c(C)nn(C)c2C)cc1 (stereo not given) | – | 10.4 µM (active)
38 | Fc1ccc(OCc2nn3c(Cn4nnc5ccccc54)nnc3s2)cc1 | -28.1 | –
39 | O=C(NCc1cccnc1)Nc1ccccc1F | 2.75 | –
40 | CCCCNC(=O)CN1C(=O)NC(Cc2ccccc2)(Cc2ccccc2)C1=O | 7.91 | –
41 | CCOC(=O)c1cn(Cc2cccc(C)c2)nn1 | -7.81 | –
42 | COC(=O)CN1C(=O)[C@H]2[C@@H](C3CC3)N3C(=O)CN(Cc4ccc(-c5ccccc5)cc4)C(=O)[C@@]3(Cc3ccccc3)[C@H]2C1=O | 40.9 | –
43 | Cc1cc(C)c(S(=O)(=O)N2CCCC2CNC(=O)c2ccc3c(c2)OCO3)c(C)c1 (stereo not given) | – | 11.7 µM (active)
44 | CCOC(=O)c1c(-c2ccc(C)cc2)csc1/N=C(\C)C1=C(O)c2ccccc2C1=O | -6.18 | –

Row | SMILES | activity change, negative = inhibition [%] | Potency
45 | O=C(COc1ccc(Cl)cc1)NCCC1=CCCCC1 | -3.84 | –
46 | Oc1ccc(Cl)c2c1CCC2 | -18 | –
47 | CCOc1ccccc1C1CC(c2ccc(Cl)cc2)Nc2nc(N)nn21 (stereo not given) | – | 10.4 µM (active)
48 | COc1cc(C(C(=O)NC2CCCC2)N(Cc2ccccc2)C(=O)c2snc(C(N)=O)c2N)ccc1O (stereo not given) | -1.49 | –
49 | Cc1cc(OCCCCOc2ccc(C#N)cc2)ccc1[N+](=O)[O-] | 12.6 | –
50 | COCCCNC(=O)CNC(=O)c1nn(-c2ccc(OC)cc2)c(=O)c2ccccc12 | 5.51 | –
51 | Cn1cc(CCC(=O)N2CCCC(C(=O)c3ccc(C(C)(C)C)cc3)C2)cn1 (stereo not given) | 0.855 | –
52 | COc1ccc(S(=O)(=O)NCCc2c[nH]c3ccccc23)cc1OC | -7.21 | –
53 | COc1ccc(C(=O)C2CCCN(Cc3cccn3-c3ccccn3)C2)c(C)c1 (stereo not given) | -17.5 | –
54 | O=C(N/C(=C/c1ccc(Cl)cc1)C(=O)N1CCCCC1)c1ccco1 | -0.335 | –
55 | NC(=O)C1CCN(C(=O)CC2C(=O)NCCN2Cc2cccc(Oc3ccccc3)c2)CC1 (stereo not given) | 2.05 | –
56 | CCCCOc1ccc(CON(C(C)=O)C(C)=O)cc1Cl | 5.53 | –
57 | CN=c1scc(-c2cc(OC)ccc2OC)n1/N=C/c1c(C)[nH]c2ccccc12 | – | 6.57 µM (active)
58 | CCN(CC)S(=O)(=O)c1ccc(Cl)c(C(=O)NCCN2CCOCC2)c1 | -25.2 | –
59 | CCOC(=O)N1CCN(S(=O)(=O)c2ccc(-n3cnnn3)cc2)CC1 | 10.9 | –
60 | COc1ccc(CNC(=O)CCCn2nc(C)c([N+](=O)[O-])c2C)cc1 | 35.9 | –
61 | CCOc1ccccc1NC(=O)COc1ccc(S(=O)(=O)N2CCCC2)cc1 | – | 8.28 µM (active)
62 | CCc1ccc(NC(=O)Cn2nnc(C(=O)NCc3ccc4c(c3)OCO4)c2N)cc1 | 20.3 | –
63 | COC(=O)c1cc(OCC(=O)NC2CCCc3ccccc32)cc(C(=O)OC)c1 (stereo not given) | 4.97 | –
64 | CC(CCN1CCN=C1N(C)C)c1ccccc1 (stereo not given) | 0 | –
65 | O=C(N[C@@H](Cc1c[nH]c2ccccc12)C(=O)O)OCC1c2ccccc2-c2ccccc21 | 41 | –
